According to PubChem BioAssay (NCI):
Compounds without any hit were thinned out: in the full panel of roughly 79,000, 15% have a hit. Calls of active or inactive are those of the source. No stated cut-off is given here; in the data, active means growth inhibition above about 70%; inactive means the rest.

Assays:
[1] = NCI Yeast Anticancer Drug Screen. Data for the wt1 strain (AID 149);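 further: 0% = growth of vehicle-treated wt1 cultures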; conditions: S. cerevisiae wt1 strain (SPY 50644) growth inhibition, hits give high values
Summary of the method: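 Growth inhibition read against vehicle controls after compound exposure of the wt1 yeast strain.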

[2] = NCI Yeast Anticancer Drug Screen. Data for the rad50EPP+ strain (AID 151);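 further: 0% = growth of vehicle-treated control cultures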; conditions: S. cerevisiae rad50 mutant strain, hits give high values
Summary of the method: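 Growth inhibition read against vehicle controls in rad50EPP+ yeast, a strain altered in DNA damage repair, after compound exposure.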

[3] = NCI Yeast Anticancer Drug Screen. Data for the rad50 strain (AID 155);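 further: 0% = growth of vehicle-only cultures of the same strain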; conditions: S. cerevisiae rad50 strain growth inhibition, hits give high values
Summary of the method: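 Readout: growth inhibition relative to vehicle-treated cultures. Compound exposure was carried out in a genetically defined yeast strain deficient in DNA damage repair.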

[4] = NCI Yeast Anticancer Drug Screen. Data for the mec2-1 strain (AID 157); conditions: S. cerevisiae mec2-1 strain, hits give high values
Summary of the method: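 Yeast mec2-1 mutant treated with compound. Readout: growth inhibition vs vehicle controls.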

[5] = NCI Yeast Anticancer Drug Screen. Data for the rad14 strain (AID 159);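 further: 0% = growth of vehicle-treated control cultures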; conditions: S. cerevisiae rad14 strain growth inhibition, hits give high values
Summary of the method: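 Growth inhibition vs vehicle controls; genetically altered yeast strain (DNA damage repair defect) treated with test compounds.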

[6] = NCI Yeast Anticancer Drug Screen. Data for the sgs1 mgt1 strain (AID 161);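 further: 0% = growth of cultures given vehicle only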; conditions: S. cerevisiae sgs1 mgt1 strain, hits give high values
Summary of the method: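 Inhibition of yeast growth, normalised to vehicle-treated controls, is reported for a strain bearing genetic alterations in DNA damage repair.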

[7] = NCI Yeast Anticancer Drug Screen. Data for the CLN2oe strain (AID 163);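 further: 0% = growth of vehicle-only control cultures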; conditions: S. cerevisiae CLN2oe strain, hits give high values
Summary of the method: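 Read-out: yeast growth inhibition, expressed relative to vehicle-only controls. The strain bears an engineered cell-cycle alteration.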

[8] = NCI Yeast Anticancer Drug Screen. Data for the cln2 rad14 strain (AID 165);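 further: 0% = growth equal to vehicle treated cultures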; conditions: S. cerevisiae cln2 rad14 strain, hits give high values
Summary of the method: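 cln2 rad14 yeast strain; compound exposure; growth inhibition read vs vehicle controls.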

[9] = NCI Yeast Anticancer Drug Screen. Data for the bub3 strain (AID 167); conditions: S. cerevisiae bub3 mutant strain, hits give high values
Summary of the method: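 Readout: yeast growth inhibition, expressed relative to vehicle-only wells. The test organism is a mutant strain from a panel with lesions in DNA repair or checkpoint genes.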

[10] = NCI Yeast Anticancer Drug Screen. Data for the wt2 strain (AID 169);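 further: 0% = growth of vehicle-treated yeast cultures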; conditions: S. cerevisiae wt2 strain growth inhibition, hits give high values
Summary of the method: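 Read-out: growth inhibition versus vehicle-treated control cultures after compound exposure of the yeast strain.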

[11] = NCI Yeast Anticancer Drug Screen. Data for the mlh1 strain (AID 171);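 further: 0% = growth of vehicle-treated control cultures of the same strain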; conditions: S. cerevisiae mlh1 strain growth inhibition, hits give high values
Summary of the method: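 Read-out: growth inhibition versus vehicle controls. Strain: engineered yeast with a defined DNA repair or cell cycle defect, compound-treated.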

[12] = NCI Yeast Anticancer Drug Screen. Data for the mlh1 rad18 strain (AID 175); conditions: S. cerevisiae mlh1 rad18 strain growth inhibition, hits give high values
Summary of the method: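 Yeast w/ defined DNA-repair lesions; compound exposure; growth vs vehicle controls → % inhibition.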

[13] = NCI Yeast Anticancer Drug Screen. Data for the rad18 strain (AID 177); conditions: S. cerevisiae rad18 mutant growth inhibition, hits give high values
Summary of the method: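 Readout: growth inhibition vs vehicle controls. Cells: genetically altered yeast strain, DNA repair defect.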

[14] = NCI Yeast Anticancer Drug Screen. Data for the mgt1 strain (AID 153); conditions: S. cerevisiae mgt1 mutant growth inhibition, hits give high values
Summary of the method: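 mgt1 yeast grown with test compound; read-out is growth inhibition versus vehicle-treated cultures.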

[15] = NCI Yeast Anticancer Drug Screen. Data for the sgs1 strain (AID 173);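 further: 0% = growth of vehicle-only control cultures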; conditions: S. cerevisiae sgs1 mutant, hits give high values
Summary of the method: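 Read-out: yeast growth inhibition relative to vehicle controls, following compound exposure of a strain with a defined DNA repair/cell cycle alteration.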

[16] = at 5.0 µM (retest, dose inferred, filed as 0.5)
[17] = at 50.0 µM (retest, dose inferred, filed as 5.0)

Measured: growth inhibition

O=S(=O)(CCC[C@H]1[C@@H](CCOCc2ccccc2)C2CCCN1O2)c1ccccc1 (stereo not given in full)
inactive: [1]; at 1.2 µM 2% | [1]; at 3.7 µM 2% | [1]; at 11.0 µM 1% | [1]; at 33.0 µM 1% | [1]; at 100.0 µM 19% | [2]; at 1.2 µM 0% | [2]; at 3.7 µM -1% | [2]; at 11.0 µM 2% | [2]; at 33.0 µM 2% | [2]; at 100.0 µM 4% | [3]; at 1.2 µM -3% | [3]; at 3.7 µM -13% | [3]; [16] -9% | [3]; at 11.0 µM -13% | [3]; at 33.0 µM 10% | [3]; [17] -11% | [3]; at 50.0 µM -4.6% | [3]; at 100.0 µM 22% | [4]; at 1.2 µM 4% | [4]; at 3.7 µM 4% | [4]; [16] -9% | [4]; at 11.0 µM 5% | [4]; at 33.0 µM 13% | [4]; [17] -22% | [4]; at 50.0 µM -19.2% | [4]; at 100.0 µM 27% | [5]; at 1.2 µM 1% | [5]; at 3.7 µM -3% | [5]; at 11.0 µM 3% | [5]; at 33.0 µM 10% | [5]; at 100.0 µM 25% | [6]; [16] 9% | [6]; [17] 20% | [6]; at 50.0 µM -23.6% | [7]; at 1.2 µM 1% | [7]; at 3.7 µM 6% | [7]; at 11.0 µM 5% | [7]; at 33.0 µM 16% | [7]; at 100.0 µM 37% | [8]; [16] -7% | [8]; [17] 46% | [8]; at 50.0 µM 42.5% | [9]; at 1.2 µM 1% | [9]; at 3.7 µM 2% | [9]; [16] 22% | [9]; at 11.0 µM 2% | [9]; at 33.0 µM 6% | [9]; [17] 10% | [9]; at 50.0 µM -12.1% | [9]; at 100.0 µM 12% | [10]; at 1.2 µM -1% | [10]; at 3.7 µM -1% | [10]; at 11.0 µM -3% | [10]; at 33.0 µM 2% | [10]; at 100.0 µM 26% | [11]; at 1.2 µM 3% | [11]; at 3.7 µM 3% | [11]; at 11.0 µM 1% | [11]; at 33.0 µM 7% | [11]; at 100.0 µM 26% | [12]; [16] -14% | [12]; [17] -2% | [12]; at 50.0 µM 0.4% | [13]; at 1.2 µM 2% | [13]; at 3.7 µM 6% | [13]; at 11.0 µM 4% | [13]; at 33.0 µM 7% | [13]; at 100.0 µM 19%

CCOc1ccccc1N1C(=O)CC(Sc2ccccc2N)C1=O (stereo not given)
inactive: [1]; at 1.2 µM 12% | [1]; at 3.7 µM 17% | [1]; at 11.0 µM 10% | [1]; at 33.0 µM 15% | [1]; at 100.0 µM 9% | [2]; at 1.2 µM 19% | [2]; at 3.7 µM 8% | [2]; at 11.0 µM 8% | [2]; at 33.0 µM 16% | [2]; at 100.0 µM 25% | [14]; at 1.2 µM 3% | [14]; at 3.7 µM -10% | [14]; at 11.0 µM -13% | [14]; at 33.0 µM -5% | [14]; at 100.0 µM 1% | [3]; at 1.2 µM 13% | [3]; at 3.7 µM 2% | [3]; [16] 39% | [3]; at 11.0 µM 17% | [3]; at 33.0 µM 10% | [3]; at 50.0 µM 0.8% | [3]; at 100.0 µM -20% | [5]; at 1.2 µM -23% | [5]; at 3.7 µM -23% | [5]; at 11.0 µM -41% | [5]; at 33.0 µM -48% | [5]; at 100.0 µM -55% | [6]; [16] -5% | [6]; [17] 24% | [6]; at 50.0 µM 14.4% | [7]; at 1.2 µM 10% | [7]; at 3.7 µM 6% | [7]; at 11.0 µM 1% | [7]; at 33.0 µM -15% | [7]; at 100.0 µM -19% | [8]; [16] 39% | [8]; [17] 1% | [8]; at 50.0 µM -13.9% | [9]; at 1.2 µM -4% | [9]; at 3.7 µM 1% | [9]; [16] 30% | [9]; at 11.0 µM -10% | [9]; at 33.0 µM -23% | [9]; [17] 38% | [9]; at 50.0 µM 11.4% | [9]; at 100.0 µM -38% | [10]; at 1.2 µM -2% | [10]; at 3.7 µM -7% | [10]; at 11.0 µM -8% | [10]; at 33.0 µM -7% | [10]; at 100.0 µM -13% | [15]; at 1.2 µM 16% | [15]; at 3.7 µM 5% | [15]; at 11.0 µM 6% | [15]; at 33.0 µM 14% | [15]; at 100.0 µM -1% | [13]; at 1.2 µM 1% | [13]; at 3.7 µM -12% | [13]; at 11.0 µM -22% | [13]; at 33.0 µM -13% | [13]; at 100.0 µM -24%
active: [3]; [17] 75%

CC[C@]1(O)C[C@H]2CN(CCc3c([nH]c4ccccc34)[C@@](C(=O)OC)(c3cc4c(cc3OC)N(C)[C@H]3[C@@](O)(C(=O)OC)[C@H](OC(C)=O)[C@]5(CC)C=CCN6CC[C@]43[C@@H]65)C2)C1
inactive: [1]; at 1.2 µM 1% | [1]; at 3.7 µM -1% | [1]; at 11.0 µM -2% | [1]; at 33.0 µM -1% | [1]; at 100.0 µM -19% | [2]; at 1.2 µM -2% | [2]; at 3.7 µM -3% | [2]; at 11.0 µM -2% | [2]; at 33.0 µM -1% | [2]; at 100.0 µM -6% | [14]; at 1.2 µM -2% | [14]; at 3.7 µM -3% | [14]; at 11.0 µM -1% | [14]; at 33.0 µM -2% | [14]; at 100.0 µM -6% | [3]; at 1.2 µM -2% | [3]; at 3.7 µM -3% | [3]; at 11.0 µM 2% | [3]; at 33.0 µM -4% | [3]; at 50.0 µM -4.25% | [3]; at 100.0 µM -5% | [4]; at 1.2 µM -2% | [4]; at 3.7 µM 0% | [4]; at 11.0 µM -2% | [4]; at 33.0 µM 1% | [4]; at 50.0 µM -3.3% | [4]; at 100.0 µM -7% | [5]; at 1.2 µM -2% | [5]; at 3.7 µM -4% | [5]; at 11.0 µM 0% | [5]; at 33.0 µM -2% | [5]; at 100.0 µM -3% | [6]; at 50.0 µM 1.35% | [7]; at 1.2 µM -2% | [7]; at 3.7 µM 3% | [7]; at 11.0 µM 1% | [7]; at 33.0 µM -11% | [7]; at 100.0 µM -6% | [8]; at 50.0 µM 24.4% | [9]; at 1.2 µM 1% | [9]; at 3.7 µM 1% | [9]; at 11.0 µM -1% | [9]; at 33.0 µM -7% | [9]; at 50.0 µM 14.3% | [9]; at 100.0 µM -7% | [10]; at 1.2 µM -1% | [10]; at 3.7 µM 0% | [10]; at 11.0 µM -3% | [10]; at 33.0 µM -3% | [10]; at 100.0 µM -4% | [11]; at 1.2 µM 0% | [11]; at 3.7 µM -1% | [11]; at 11.0 µM -1% | [11]; at 33.0 µM -1% | [11]; at 100.0 µM -4% | [15]; at 1.2 µM 0% | [15]; at 3.7 µM -2% | [15]; at 11.0 µM 1% | [15]; at 33.0 µM 1% | [15]; at 100.0 µM -3%
